# Compound activity from PubChem BioAssay.
# A selection: hits, their analogues and other compounds. The true share with any hit is near 0.99%.
# SARS PLP yeast – inhibitors of SARS-CoV papain-like protease in yeast; actives 0.19% (n = 330,000); AID 485353; S. cerevisiae expressing SARS-CoV PLpro, growth rescue; Potency, µM (highest dose often 32.9 µM), usual class: activators; calls by dose curve; further: nearly all actives have a fitted effect of over 55% in size
# AmpC inh detg – AmpC beta-lactamase inhibition with detergent present. P00811. AmpC hydrolysis of nitrocefin, absorbance 480 nm, 0.01% Triton. actives 0.041% (n = 370,000). Potency, µM (highest dose often 114 µM), most hits filed as inhibitors; further: nearly all actives have a fitted effect of over 25% in size
# Target sequence (P00811 whole entry, looked up): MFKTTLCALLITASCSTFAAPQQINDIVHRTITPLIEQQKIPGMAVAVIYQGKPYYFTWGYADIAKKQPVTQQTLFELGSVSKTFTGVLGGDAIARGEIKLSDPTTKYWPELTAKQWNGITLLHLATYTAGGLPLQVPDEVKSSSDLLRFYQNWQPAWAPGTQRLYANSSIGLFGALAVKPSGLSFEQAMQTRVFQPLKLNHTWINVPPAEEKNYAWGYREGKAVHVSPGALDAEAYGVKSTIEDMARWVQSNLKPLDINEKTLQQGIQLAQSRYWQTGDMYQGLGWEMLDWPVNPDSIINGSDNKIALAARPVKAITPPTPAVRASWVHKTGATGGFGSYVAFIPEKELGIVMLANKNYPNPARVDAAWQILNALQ
#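 20 mM phosphate pH 7.0 + 0.01% (detergent screen) or 0.0001% Triton X-100; 5.3 nM AmpC reagent; cpd preinc 15 min RT; nitrocefin (800 uM stock) to start; A480 q20 s × 4 min; Activity was normalised to no-enzyme and no-compound control wells.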
# AmpC no deterg – inhibitors of E. coli AmpC beta-lactamase without detergent | P00811 | actives 0.52% (n = 330,000) | Potency, µM (series often up to 57.1 µM), usual class: inhibitors | AmpC nitrocefin hydrolysis, absorbance 480 nm, 0.0001% Triton | AID 485341; further: nearly all actives have a fitted effect of over 20% in size
#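 AmpC (5.3 nM in the dispensed reagent) in 20 mM phosphate pH 7.0 with 0.01% (detergent screen) or 0.0001% Triton X-100 was preincubated with compounds for 15 min at room temperature. Nitrocefin was then added from an 800 uM solution, and hydrolysis was followed at 480 nm.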
# NS1 function inh – blocks influenza NS1 protein function. AID 2326. Potency, µM (series often up to 46.1 µM). actives 0.4% (n = 270,000); calls by dose curve; further: actives are rising curves; nearly all actives have a fitted effect of over 50% in size
#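 OD600 was taken as the measure of yeast growth restored by compound in an NS1-expressing S. cerevisiae strain. Cells had been washed out of glucose medium and diluted 1:100 into galactose -URA medium, pH 6.0.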
# AMA1-RON2 inh – disrupts binding of P. falciparum AMA1 to RON2; AID 720542; AlphaScreen AMA1-biotinylated RON2 peptide binding; Potency, µM (top dose mostly 58.2 µM), usual class: inhibitors; actives 0.2% (n = 360,000); further: nearly all actives have a fitted effect of over 45% in size
#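 AMA1 (3D7) with his tag at 25 nM final met compounds first, then biotinylated RON2 peptide at 25 nM; detection used donor plus acceptor beads, 10 µg/mL apiece, read by AlphaScreen after 30 min at room temperature.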
# A number is an active result; - = inactive; ? = inconclusive; . = not tested or not shown; [ ] = dose if it differs, or a comment. Unless noted, the call rests on the fitted dose curve; in most records, active means well fitted curve in the direction sought with a large enough effect; inconclusive means small, poorly fitted or top-dose-only effect, or another doubt; inactive means no such curve, though single readings can be large; an effect the other way counts as inactive or inconclusive.
SMILES,SARS PLP yeast,AmpC inh detg,AmpC no deterg,NS1 function inh,AMA1-RON2 inh
Cc1cc(C)n(CCc2nc3c4ccccc4nc(N4CCN(c5cccc(C)c5C)CC4)n3n2)n1,.,-,.,.,.
CN(C)c1ccc(/C=C/c2ccc3c4ccccc4ccc3[n+]2-c2ccccc2)cc1,-,-,-,.,11µM
O=C(NN1C(=O)/C(=C/C=C/c2ccco2)SC1=S)c1ccccc1O,-,-,16µM,-,-
CCCCNC(=O)Oc1cc(CCl)on1,-,?,-,.,.
O=C(N/N=C(/CC(=O)c1cccs1)C(F)(F)F)c1ccc(O)cc1,-,-,7.9µM,-,-
CNc1ccc(C=C2C=Cc3ccccc32)cc1,.,.,.,.,25µM
CCN1CCN(c2nc3c(c(=O)n(C)c(=O)n3C)n2Cc2cccc3ccccc23)CC1,-,-,-,-,-
Cc1ccc(NN=C2c3ccccc3-c3ccccc32)cc1,-,?,11µM,-,-
CCOc1cc(C2C(C#N)=C(N)Oc3c2c(=O)oc2ccccc32)ccc1OC(=O)c1cccs1 (stereo not given),-,?,16µM,-,-
CCC(CC)C1C(C#N)=C(N)Oc2c1c(=O)oc1ccccc21 (stereo not given),-,-,-,-,-
CCOC(=S)SCC(=O)Nc1nccs1,-,-,-,-,-
O=C1S/C(=C\C=C\c2ccco2)C(=O)N1c1ccccc1,-,-,-,-,?
CCCCNC(=O)Oc1c(Br)cc2sc(=O)oc2c1Br,?,45µM,?,-,.
COc1ccc(/C=C/C(=O)Nc2nc(-c3cccs3)ns2)cc1OC,.,-,.,.,.
CCCCNC(=S)N(C)/N=C/c1sc(N2CCCCC2)nc1-c1cccs1,-,-,11µM,-,.
Cn1c(CN2CCN(c3ccc(Cl)cc3)CC2)nc2ccccc21,8.9µM,?,-,-,-
COCCNC(=S)Nc1ccc(N2CCOCC2)c(S(=O)(=O)Nc2ccccc2OC)c1,-,-,10µM,.,-
COc1ccccc1-c1ccc(/C=C2/C=C(CC(C)C)OC2=O)o1,-,-,?,-,-
O=C(Cc1ccc(F)cc1)Nc1nnc2n1CCS2,.,-,.,.,.
Cc1ccccc1NC(=O)CN1C(=O)S/C(=C\c2ccc(-c3cc(C(=O)O)ccc3C)o2)C1=O,-,56µM,-,-,-
COc1ccc2c3c(c(=O)oc2c1)C1O[C@](c2ccsc2)(Cc2cc(C#N)ccc21)O3,-[6.58 µM],?,5µM,-,.
O=C1NC(=O)N(Cc2ccco2)C(=O)/C1=C/C=C/c1ccco1,-,-,13µM,-,?
O=C1c2cc(Br)ccc2N(Cc2ccc(Br)cc2)S(=O)(=O)C1c1cc(Cl)c(Cl)cc1[N+](=O)[O-] (stereo not given),-,.,2µM,.,-
CC(C)c1ccc(C(=O)NC(=S)Nc2ccc3[nH]c(=O)[nH]c3c2)cc1,-,-,8.9µM,-,-
O=C1C=CC2=C3c4cc(O)c(O)cc4CC3(O)COC2=C1O (stereo not given),.,.,.,.,2.8µM
SMILES,SARS PLP yeast,AmpC inh detg,AmpC no deterg,NS1 function inh,AMA1-RON2 inh
Cc1cccc(NC(=O)C(=O)NCC(c2ccc3c(c2)OCO3)N2CCOCC2)c1C (stereo not given),.,-,.,.,.
COc1ccc(NC(=O)C2CCN(S(=O)(=O)c3cccc4cccnc34)CC2)cc1,-,-,56µM,-,-
c1ccc(NN=C2c3ccccc3-c3ccccc32)cc1,.,.,.,.,-
CC1CCN(C2=C(NS(=O)(=O)c3ccc(Cl)cc3)C(=O)c3ccccc3C2=O)CC1,-,-,?,-,?
Nc1nc(-c2ccco2)c(-c2ccco2)s1,-,-,-,-,-
COc1cccc(-c2oc3ccc(C)cc3c(=O)c2O)c1,.,-,.,.,.
COc1ccc(CCn2c(O)cc3nn(-c4nc5ccccc5s4)c(=O)c-3c2C)cc1,-,-,10µM,?,-
CCC1(CCSC(=N)N)C(=O)NC(=O)NC1=O,.,.,.,-,.
COc1ccc2cc(-c3nnc(Nc4ccccc4)s3)c(=O)oc2c1,.,-,.,.,.
CCOc1ccc(NC(=O)CSc2cc(C)c3ccccc3n2)cc1,.,-,.,.,.
COC(=O)C1CCN(c2c([N+](=O)[O-])cc(C(F)(F)F)cc2[N+](=O)[O-])CC1,-,-,0.25µM,-,-
